In PubChem BioAssay:

biological target: Fibroblast growth factor 10 (Homo sapiens) (UniProt O15520); assay: compounds binding fibroblast growth factor 10 – biochemical, small-molecule microarray, 635 nm fluorescence, primary screen (AID 1102); conditions: FGF10 binding, fluorescence 635 nm, higher = more signal
Sequence (O15520 whole entry, looked up): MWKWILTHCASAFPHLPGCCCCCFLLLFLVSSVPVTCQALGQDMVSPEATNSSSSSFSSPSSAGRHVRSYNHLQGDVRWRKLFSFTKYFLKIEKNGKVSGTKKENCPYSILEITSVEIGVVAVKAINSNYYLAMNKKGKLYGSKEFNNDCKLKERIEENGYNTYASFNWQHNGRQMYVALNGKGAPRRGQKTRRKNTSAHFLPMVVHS

Row | Compound | composite z-score
1 | C=CCN1C(=O)[C@@]2(Cc3ccccc3)N=C(c3ccc(OCCCO)cc3)O[C@H]2c2ccccc21 | 0.534
2 | CC(=O)Nc1ccc([C@H]2[C@H](C)CC[C@H]3C(=O)N4[C@@H](CC[C@@H](C)[C@@H]4c4ccc(NC(C)=O)cc4)C(=O)N32)cc1 | 1
3 | COc1cc2c(cc1OC)CN(C(=O)[C@@H]1[C@H]3C(=O)O[C@H](c4ccccc4)[C@H](c4ccccc4)N3[C@H](c3ccccc3OCCO)[C@@]13C(=O)Nc1ccccc13)CC2 | 0.748
4 | CCOC(=O)C[C@H]1[C@H](OC(=O)Cc2ccc3c(c2)OCO3)[C@@H](NC(=O)c2ccc3ccccc3c2)c2cc(OCCCO)ccc2N1C(=O)Cc1ccc(OC)cc1 | 0.491
5 | CO[C@@H]1COC(=O)[C@H](C)NC(=O)CC=C[C@@H](C)[C@H](OC)COC(=O)[C@H](C)NC(=O)CC=C[C@H]1C | 0.43
6 | CO[C@H]1COC(=O)CC=C[C@H](C)COC(=O)[C@@H](OCc2ccccc2)C=C[C@@H]1C | 0.429
7 | CCCC[C@@H]1C[C@H]1[C@@H](NC(=O)c1ccccc1)c1ccccc1C(F)(F)F | 0.0165
8 | CO[C@@H]1COC(=O)[C@H](C)NC(=O)CC=C[C@@H](C)[C@H](NS(=O)(=O)c2ccc(C)cc2)COC(=O)CC=C[C@@H]1C | 0.0743
9 | CC(=O)NCCCC[C@@H]1NC(=O)[C@H]2C[C@@H](C(=O)NCCCCCCN(C)C)[C@@H](c3cccc(OCCO)c3)N2C1=O | 1.39
10 | NC(=O)NCC#Cc1ccc2c(c1)[C@]1(C(=O)N2)[C@H](c2ccccc2OCCO)N2[C@H](c3ccccc3)[C@H](c3ccccc3)OC(=O)[C@H]2[C@@H]1C(=O)N1CCN(c2ncccn2)CC1 | 0.651
11 | C[C@]1(C(=O)NCc2ccccc2)c2ccccc2C(=O)N(Cc2cc(C(F)(F)F)cc(C(F)(F)F)c2)[C@H]1c1ccc(CO)cc1 | 0.894
12 | C=C(COC)/C(=C/C[C@@H](OC(C)=O)c1cccc(OCCO)c1)c1cc(C(=O)OC)ccc1OC | 0.0556
13 | COC(=O)[C@H]1[C@@H]2COc3ccccc3[C@H]2N[C@H]1C(=O)OC | 0.348
14 | CCc1cccc(NC(=O)O[C@H]2[C@H](OC(=O)Nc3ccccc3)[C@@H](OC(=O)Nc3ccccc3)[C@@H](OC)O[C@@H]2CO)c1 | 1.54
15 | C=CCN1C(=O)[C@]2(O[C@H](CCn3cc(CCO)nn3)[C@@H]([Si](C)(C)c3ccc(OC)cc3)[C@@H]2C)c2cc(NC(=O)c3ccc(OC)cc3)ccc21 | 0.515
16 | C=C(COC)/C(=C/C[C@H](OC(C)=O)c1ccc(OCCO)cc1)c1cnc2ccccc2c1 | 0.741
17 | [N-]=[N+]=NCc1ccccc1C[C@]1(C(=O)N2CCCCC2)N=C(c2ccc(OCCCO)cc2)O[C@H]1c1ccccc1CN=[N+]=[N-] | 0.924
18 | CO[C@H]1O[C@H](CO)[C@@H](OC(=O)Nc2ccccc2)[C@H](OC(=O)Nc2ccc3c(c2)OCO3)[C@@H]1OC(=O)Nc1ccc2c(c1)OCO2 | 0.183
19 | CCOC(=O)C1=C[C@@H](c2ccccc2)N(S(=O)(=O)c2ccc(C)cc2)[C@H]1c1ccc(F)cc1 | 0.635
20 | CCCC=C(CCC)[C@@H](NC(=O)c1ccc(C(F)(F)F)cc1)c1ccccc1 | -0.433
21 | COC(=O)C[C@H]1O[C@]2(C(=O)N(Cc3ccccc3)c3ccc(I)cc32)[C@@H](C)[C@@H]1[Si](C)(C)c1ccc(OC)cc1 | 0.0095
22 | CCC(=O)[C@]12O[C@@]3([C@@H]4C(=O)OCC[C@@H]41)N(CC)C(C)=C(C(=O)OC)[C@@H](c1ccccc1)N3C2=O | 0.162
23 | COCCOC(=O)N1C(=O)[C@@]2(c3cc(C#CC4=CCCCC4)ccc31)[C@H](c1ccc(O)cc1)N1[C@H](c3ccccc3)[C@H](c3ccccc3)OC(=O)[C@H]1[C@@H]2C(=O)N1CCCCCCC1 | 0.603
24 | O=C(CS)NCCCCCNC(=O)[C@H]1C[C@H]2C(=O)N3CCC[C@H]3C(=O)N2[C@H]1c1ccc(O)cc1 | -0.0763
25 | CSCC[C@@H]1NC(=O)CC=C[C@@H](C)COC(=O)[C@H](CCSC)NC(=O)CC=C[C@@H](C)COC1=O | 0.435
26 | COCCOC(=O)N1C(=O)[C@@]2(c3cc(C#CCNC(N)=O)ccc31)[C@H](C(=O)N1CCCCCCC1)[C@H]1C(=O)O[C@H](c3ccccc3)[C@H](c3ccccc3)N1[C@@H]2c1ccccc1OCCO | 0.718
27 | O=C1O[C@H](c2ccccc2)[C@H](c2ccccc2)N2[C@H]1[C@@H](C(=O)Nc1nc3ccccc3s1)[C@]1(C(=O)Nc3ccc(C#CC4(O)CCCCCC4)cc31)[C@H]2c1ccc(O)cc1 | 1.13
